From the supplement of paper PMC6522484
± gives the standard deviation of the averaged measurements.

Key:
[1] = tested on: DLD1; assay: cell viability (CellTiter-Glo) relative to plate median (fraction of plate median); higher = more viable cells; conditions: 5 µM; treatment time 24 h; reporter: 7TFP
Method in brief: (§1)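 Per-well firefly luciferase or CellTiterGlo luminescence, normalised to the plate median, is what is reported. It was measured in colorectal cancer cells with stable lentiviral TCF/Wnt firefly luciferase reporters after a 24 h treatment with library compounds at a final 5 µM. The mean of two independent replicates is given.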

[2] = tested on: HCT116; assay: as above; conditions: 5 µM; treatment time 24 h; reporter: TCF4/Wnt
Method in brief: as §1

[3] = tested on: SW480; assay: as above; conditions: 5 µM; treatment time 24 h; reporter: 7TFP
Method in brief: as §1

[4] = tested on: DLD1; assay: TCF/Wnt firefly luciferase reporter signal relative to plate median (fraction of plate median); higher = higher Wnt reporter signal; conditions: 5 µM; treatment time 24 h; reporter: 7TFP
Method in brief: as §1

[5] = tested on: SW480; assay: as above; conditions: 5 µM; treatment time 24 h; reporter: 7TFP
Method in brief: as §1

Row | Structure (SMILES) | cell viability [1] | cell viability [2] | cell viability [3] | TCF/Wnt firefly luciferase reporter signal [4] | TCF/Wnt firefly luciferase reporter signal [5]
1 | C[C@H]1C[C@@H]2[C@H]([C@@H](O)C[C@@]3(C)[C@H]2CC[C@]3(O)C(=O)COC(=O)CCC(=O)O)[C@@]2(C)C=CC(=O)C=C12 | 0.918 ± 0.13 | 1.01 ± 0.018 | 0.921 ± 0.012 | 0.964 ± 0.044 | 0.997 ± 0.061
2 | CC(O)(P(=O)(O)O)P(=O)(O)O | 0.949 ± 0.073 | 0.943 ± 0.032 | 0.956 ± 0.037 | 1 ± 0.13 | 0.968 ± 0.06
3 | O=C(O)c1cccnc1 | 1.05 ± 0.042 | 1.01 ± 0.11 | 1.06 ± 0.05 | 0.969 ± 0.039 | 0.976 ± 0.062
4 | Cc1c(C(N)=O)cc([N+](=O)[O-])cc1[N+](=O)[O-] | 0.985 ± 0.035 | 0.926 ± 0.15 | 0.981 ± 0.056 | 0.9 ± 0.05 | 0.9925 ± 0.0064
5 | O=C1OCC(Cc2ccccc2)C1c1ccccc1 (stereo not given) [3-Benzyl-2-phenyl-butyrolactone] | 1.07 ± 0.085 | 1.01 ± 0.014 | 0.978 ± 0.045 | 0.917 ± 0.12 | 1.1 ± 0.078
6 | C1CCN2C[C@@H]3C[C@@H](CN4CCCC[C@@H]34)[C@H]2C1 | 1.08 ± 0.12 | 1.04 ± 0.021 | 1.05 ± 0.021 | 1.16 | 0.948 ± 0.053
7 | O=C(O)c1ccccc1C(=O)Nc1ccc(S(=O)(=O)Nc2nccs2)cc1 | 1.05 ± 0.08 | 0.918 ± 0.088 | 1.004 ± 0.0085 | 1.03 ± 0.12 | 1.11 ± 0.021
8 | C=C(C)[C@@H]1CC=C(CO)CC1 | 0.968 ± 0.1 | 0.972 ± 0.12 | 0.996 ± 0.0042 | 0.952 ± 0.016 | 0.972 ± 0.054
9 | N=C(N)N/N=C/c1c(Cl)cccc1Cl | 0.976 ± 0.028 | 1.02 ± 0.042 | 1.02 ± 0.014 | 1.02 ± 0.021 | 1.05 ± 0.064
10 | CC(C)[N+]1(C)[C@@H]2CC[C@H]1C[C@@H](OC(=O)C(CO)c1ccccc1)C2 (stereo not given in full) | 1.02 ± 0.13 | 0.989 ± 0.16 | 0.953 ± 0.065 | 1 ± 0.013 | 0.935 ± 0.076
11 | Cc1cc(=O)oc2c(O)c(O)ccc12 | 0.961 ± 0.17 | 0.943 ± 0.03 | 0.925 ± 0.044 | 0.869 ± 0.08 | 0.944 ± 0.0071
12 | NCCCC[C@H](NC(=O)[C@H](Cc1ccc(O)cc1)NC(=O)[C@@H](N)CCCCN)C(=O)O | 1.04 ± 0.064 | 0.967 ± 0.042 | 1.06 ± 0.035 | 1.05 ± 0.095 | 1.03
13 | CO[C@H]1C[C@@H]2CC[C@@H](C)[C@@](O)(O2)C(=O)C(=O)N2CCCC[C@H]2C(=O)O[C@H]([C@H](C)C[C@@H]2CC[C@@H](O)[C@H](OC)C2)CC(=O)[C@H](C)/C=C(\C)[C@@H](O)[C@@H](OC)C(=O)[C@H](C)C[C@H](C)/C=C/C=C/C=C/1C | 1.18 ± 0.028 | 0.976 ± 0.049 | 1.35 ± 0.11 | 0.838 ± 0.15 | 1.2 ± 0.21
14 | Nc1nc2c(ncn2COCCO)c(=O)[nH]1 | 1 ± 0.11 | 1.01 ± 0.034 | 0.955 ± 0.078 | 0.991 ± 0.056 | 0.973 ± 0.053
15 | O=c1cc[nH]c(=S)[nH]1 | 1.03 ± 0.073 | 1.04 ± 0.061 | 0.956 ± 0.076 | 1.03 ± 0.014 | 1.02 ± 0.028
16 | O=C(O)[C@@H](O)[C@H](O)[C@H](O)[C@@H](O)C(=O)O | 0.971 ± 0.023 | 1.03 ± 0.05 | 1 ± 0.051 | 1.06 ± 0.035 | 1.03 ± 0.028
17 | C#C[C@]1(O)CC[C@H]2[C@@H]3CCc4cc(OC)ccc4[C@H]3CC[C@@]21C | 0.952 ± 0.011 | 1.02 ± 0.021 | 0.986 ± 0.0085 | 0.981 ± 0.15 | 0.944 ± 0.059
18 | Cc1scc2c1N(C(=O)CN1CCN(C)CC1)c1ccccc1NC2=O | 1.03 ± 0.073 | 1 ± 0.071 | 0.996 ± 0.034 | 0.984 ± 0.052 | 0.954 ± 0.04
19 | COc1cccc2c1C(=O)c1c(O)c3c(c(O)c1C2=O)C[C@@](O)(C(=O)CO)C[C@@H]3O[C@H]1C[C@H](N)[C@H](O)[C@H](C)O1 | 1.04 ± 0.059 | 0.67 ± 0.22 | 1.08 ± 0.035 | 1.09 ± 0.099 | 0.682 ± 0.11
20 | C/C=C1\[C@H]2C=C(C)C[C@]1(N)c1ccc(=O)[nH]c1C2 | 0.965 ± 0.064 | 0.952 ± 0.016 | 1.02 ± 0.014 | 1.1 ± 0.17 | 1 ± 0.16
21 | CC1(C)CC2C1CCC1(C)OC1CCC2(C)O (stereo not given) | 0.995 ± 0.036 | 1 ± 0.067 | 0.975 ± 0.0071 | 1.07 ± 0.078 | 1 ± 0.065
22 | CC1(C)CC[C@]2(C(=O)O)[C@H](O)C[C@]3(C)C(=CC[C@@H]4[C@@]5(C)CC[C@H](O)C(C)(C)[C@@H]5CC[C@]43C)[C@H]2C1 | 0.9085 ± 0.0035 | 0.94 ± 0.16 | 0.9525 ± 0.0092 | 0.919 ± 0.033 | 0.999 ± 0.016
23 | COc1cc(C)cc2ccc(-c3ccc4c(c3O)[C@@H](C)N[C@H](C)C4)c(O)c12 | 1.17 ± 0.19 | 1.04 ± 0.077 | 1.05 ± 0.021 | 1.05 | 1.015 ± 0.0071
24 | COC(=O)[C@H]1[C@H]2C[C@H]3c4[nH]c5ccccc5c4CCN3C[C@@H]2CC[C@@H]1O | 0.988 ± 0.06 | 0.984 ± 0.066 | 1.06 ± 0.014 | 1.01 ± 0.039 | 1.06 ± 0.028
25 | CC(C)[N+](C)(CCOC(=O)C1c2ccccc2Oc2ccccc21)C(C)C | 0.979 ± 0.021 | 1.01 ± 0.14 | 0.984 ± 0.017 | 1.06 ± 0.1 | 1.04 ± 0.06
26 | COCCOC(=O)C1=C(C)NC(C)=C(C(=O)OC(C)C)C1c1cccc([N+](=O)[O-])c1 (stereo not given) | 0.9 ± 0.1 | 0.916 ± 0.16 | 0.858 ± 0.11 | 0.967 ± 0.089 | 1.12 ± 0.11
27 | CC(=O)OCC(=O)[C@@]1(O)CC[C@H]2[C@@H]3CCC4=CC(=O)C=C[C@]4(C)[C@H]3[C@@H](O)C[C@@]21C | 0.992 ± 0.04 | 0.864 ± 0.1 | 0.936 ± 0.0042 | 1.08 ± 0.11 | 1.11 ± 0.092
